From PubChem
HEK293 tox = cytotoxic in the GLP-1 receptor inverse agonist counter-screen; 0.13% of 410,000 active; HEK293 cAMP-luciferase reporter cells, luminescence, 24 h; AID 624418; Potency, µM (titrated, usually from 38.3 µM), for the others: top-dose activity change, negative = inhibition, actives largely listed as inhibitors;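 also: loss of luciferase light is scored as toxicity; potency is read from the fitted curve at half-maximal effect; % is scaled to controls: 0 for no effect and ±100 for the full control effect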
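Quantitative HTS format, 1536 wells, 200 cells/uL seeded. Compounds: 23 nL, 24 h, 37 °C. Detection: luciferase reagent, luminescence at 12 min RT; decreased signal taken as cytotoxic.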
CCT modulator = changes cytosolic chaperonin activity; purified chaperonin ATPase assay, HTRF ADP detection, 30 min; activity change, % (concentration not given with the values), hits read low; 0.3% of 360,000 active; AID 651819; in the data active = activity change below about -30%; also: % is scaled to controls: 0 for no effect and ±100 for the full control effect
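TRiC at 40 or 20 nM final (batch-dependent) in 30 mM Tris pH 7.4, 100 mM KCl, 5 mM MgCl2, 1 mM DTT, with compound at single 76 uM and 10 uM ATP, 30 min at 37 deg C. ADP detected by HTRF Transcreener, 665/615 ratio.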
MmCpn inh = M. maripaludis TRiC chaperonin inhibition; purified Mm-Cpn ATPase, ADP Transcreener TR-FRET; 0.031% of 330,000 active; Potency, µM (series often up to 76.9 µM), inactives show at the highest dose activity, negative = inhibition, most hits filed as inhibitors; also: potency is read from the fitted curve at half-maximal effect; % is scaled to controls: 0 for no effect and ±100 for the full control effect; nearly all actives have a fitted effect of over 80% in size
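Inhibition of chaperonin ATP hydrolysis is measured as reduced ADP production, detected by competitive TR-FRET in which signal falls with ADP. Final enzyme 25 nM and ATP 10 uM, reacted 30 min at 37°C.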
GLP1R inv ag = inverse agonists of human GLP-1 receptor; Potency, µM (titrated, usually from 38.3 µM), for the others: at the highest dose activity change, negative = inhibition, hits mostly inhibitors; AID 624417; HEK293 GLP-1R CRE-luciferase, luminescence, 24 h; GLP-1R form is constitutively active; 1.6% of 410,000 active; P43220; also: potency is read from the fitted curve at half-maximal effect; % is scaled to controls: 0 for no effect and ±100 for the full control effect; nearly all actives have a fitted effect of over 55% in size
Target sequence (P43220 whole entry, looked up): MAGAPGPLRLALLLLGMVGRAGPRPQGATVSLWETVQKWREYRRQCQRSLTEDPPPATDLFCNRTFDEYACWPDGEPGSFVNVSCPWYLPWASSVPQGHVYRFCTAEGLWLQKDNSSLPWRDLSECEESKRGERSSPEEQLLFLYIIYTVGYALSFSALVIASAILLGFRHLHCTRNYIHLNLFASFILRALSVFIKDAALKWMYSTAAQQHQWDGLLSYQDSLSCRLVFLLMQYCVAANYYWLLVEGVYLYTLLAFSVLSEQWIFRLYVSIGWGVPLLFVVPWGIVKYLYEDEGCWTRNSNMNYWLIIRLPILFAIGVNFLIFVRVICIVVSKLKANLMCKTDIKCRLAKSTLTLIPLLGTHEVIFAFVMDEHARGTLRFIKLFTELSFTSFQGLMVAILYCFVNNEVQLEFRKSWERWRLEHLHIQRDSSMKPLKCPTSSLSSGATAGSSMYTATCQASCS
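Seeding at 200 cells/uL, 12 h culture, 24 hr compound treatment, then luciferase reagent and a luminescence read; cells are HEK293 stably expressing a constitutively active GLP-1R plus cAMP-responsive luciferase.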
GLP1R ag = GLP-1 receptor (human) agonism. P43220. HEK293 GLP-1R CRE-luciferase, luminescence, 4-6 h; cells express a hypersensitive GLP-1R form. Potency, µM (top dose mostly 45.6 µM), for inactives: at the top dose activation, hits mostly activators. 0.007% of 380,000 active. AID 624172; also: potency is read from the fitted curve at half-maximal effect; % of control where 0% means no effect
uPA surface inh = cell surface uPA generation inhibition | cell surface uPA generation assay, qHTS | Potency, µM (titrated, usually from 38.3 µM), inactives show top-dose activity change, negative = inhibition, most hits filed as inhibitors | 0.31% of 330,000 active | AID 540303; active = well fitted inhibition curve with a large enough effect; inconclusive = small, poorly fitted or top-dose-only effect; inactive = no such curve, though single readings can be large or run the other way; tested in mouse RAW 264.7 cells; also: potency is read from the fitted curve at half-maximal effect; % is scaled to controls: 0 for no effect and ±100 for the full control effect; nearly all actives have a fitted effect of over 55% in size
* marks the source's active call; other numbers are inactive results; [ ] = remark or other dose. The list is not random: actives were taken first. Their share in the collection is about 2.2%. Unless noted, calls follow the shape of the dose curve; as a rule, active = well fitted curve in the direction sought with a large enough effect; inconclusive = small, poorly fitted or top-dose-only effect, or another doubt; inactive = no such curve, though single readings can be large; an effect the other way counts as inactive or inconclusive.

Cc1cccc(-n2c(=O)c3c(c4cc(C)ccc4n3C)n(CC(=O)NCCC3=CCCCC3)c2=O)c1 was read as HEK293 tox -11%, GLP1R inv ag -18% and GLP1R ag 0%.
For CCOc1ccccc1N1CCN(c2nc3ccccc3nc2C(C#N)C(=O)OC(C)C)CC1 (stereo not drawn) the results were HEK293 tox -10%, CCT modulator 0, MmCpn inh 0%, GLP1R inv ag 5µM*, GLP1R ag 2% and uPA surface inh -10%.
Cc1nc(N2CCN(C(=O)c3ccco3)CC2)c(C#N)c2c1CCCC2 was read as HEK293 tox 3%, CCT modulator 1, MmCpn inh 2%, GLP1R inv ag 1%, GLP1R ag -4% and uPA surface inh 2%.
Screening Cc1cc(-c2ccc(C)c(S(=O)(=O)N(C)c3ccc(C)c(C)c3)c2)on1 returned HEK293 tox -7% and GLP1R inv ag inconclusive.
`Cc1c(Cl)ccc2sc(N3CCN(C(=O)c4ccco4)CC3)nc12` gave HEK293 tox 3% and GLP1R inv ag 2%.
O=C(c1ccccc1)N(C(=O)c1ccccc1)N1CCCC1 was read as HEK293 tox -5%, CCT modulator -1, GLP1R inv ag 10µM*, GLP1R ag 10% and uPA surface inh -1%.
For Cc1cc(C(=O)CSc2nc(N)cc(N)n2)c(C)n1CCc1ccc(F)cc1 the results were HEK293 tox -25%, CCT modulator 0, MmCpn inh -5%, GLP1R inv ag 5.6µM*, GLP1R ag 2% and uPA surface inh -4%.
`CC(C)(C)C(=O)CSc1nc2ccsc2c(=O)n1Cc1ccccc1F` gave HEK293 tox -5% and GLP1R inv ag 13µM*.
`CCOc1c(Cl)cc(C(=O)N(Cc2ccc(N(C)C)cc2)Cc2ccco2)cc1Cl` gave HEK293 tox 0% and GLP1R inv ag -11%.
Screening O=C(O)c1ccc2c(c1)C(=O)N([C@H](Cc1ccc(O)c(O)c1)C(=O)O)C2=O returned MmCpn inh -1%.
`Oc1ccccc1N=Cc1c(O)ccc2oc3c(c12)CCCC3` gave HEK293 tox 3%, CCT modulator -1, MmCpn inh -1%, GLP1R inv ag inconclusive, GLP1R ag 8% and uPA surface inh 4.5µM*.
Screening CCN(CC)c1ccc(/C=N/Nc2nc(C)cc(C)n2)cc1 returned HEK293 tox inconclusive, CCT modulator -9, MmCpn inh -4%, GLP1R inv ag 11µM*, GLP1R ag 10% and uPA surface inh -8%.
For CCc1ccc(-n2nc(C)c3c(C(=O)Nc4cccc(C(F)(F)F)c4)cc(C)nc32)cc1 the results were HEK293 tox -27% and GLP1R inv ag 2.2µM*.
Screening CC(C)(C)c1ccc(C(=O)NC(=O)COC(=O)CCS(=O)(=O)c2ccccc2)cc1 returned HEK293 tox 7%, CCT modulator -68*, MmCpn inh -2%, GLP1R inv ag 5%, GLP1R ag -1% and uPA surface inh 2%.
Screening COc1ccc(CCNC(=O)CCS(=O)(=O)c2cc(Br)cc3c2N(C(C)=O)CC3)cc1OC returned HEK293 tox -1%, GLP1R inv ag 2% and GLP1R ag 1%.
`COc1ccc(CN2CCC(N(CCc3ccccc3)Cc3ccccc3)CC2)c(OC)c1` gave HEK293 tox inconclusive, CCT modulator 0, MmCpn inh 1%, GLP1R inv ag 3.2µM*, GLP1R ag 4% and uPA surface inh 3%.
`O=C(COC(=O)CC1CC2CCC1C2)NCc1ccc(F)cc1` (stereo not drawn) gave HEK293 tox -17%, CCT modulator -3, MmCpn inh 1%, GLP1R inv ag -14%, GLP1R ag 16% and uPA surface inh 2%.
Screening CC(C)c1ccc(NC(=O)N2CCN(S(=O)(=O)c3ccccc3)CC2)cc1 returned HEK293 tox -6%, CCT modulator -1, MmCpn inh 1%, GLP1R inv ag 5.6µM*, GLP1R ag 4% and uPA surface inh -3%.
`Cc1cccc(Oc2nc(-c3ccncc3)nc3ccccc23)c1` gave HEK293 tox 14%, CCT modulator -2, MmCpn inh -2%, GLP1R inv ag inconclusive, GLP1R ag 21% and uPA surface inh 2%.
COc1cccc(C(=O)Nc2nnc(S(=O)(=O)N3CCCC3)s2)c1 was read as HEK293 tox 0%, CCT modulator -1, MmCpn inh inconclusive, GLP1R inv ag 19%, GLP1R ag -6% and uPA surface inh 4%.
CCn1c(SCC(=O)N2CCc3ccccc32)nnc1-c1c[nH]c2ccccc12 was read as HEK293 tox -8%, CCT modulator -3, MmCpn inh -1%, GLP1R inv ag inconclusive, GLP1R ag 2% and uPA surface inh -3%.
For COc1ccccc1-n1c(/C=C/c2c(C)n(C)c3ccccc23)nc2ccccc2c1=O the results were HEK293 tox 23% and GLP1R inv ag -10%.
For COc1cc(CNC2CCCC2)cc(Cl)c1OCc1ccc(F)cc1 the results were HEK293 tox inconclusive, CCT modulator -4, MmCpn inh -8%, GLP1R inv ag 4.5µM*, GLP1R ag -3% and uPA surface inh 3%.
O=S(=O)(c1ccc2[nH]c3c(c2c1)CCCC3)N1CCN(c2cccc(C(F)(F)F)c2)CC1 was read as HEK293 tox -18% and GLP1R inv ag 10µM*.
For CCNc1ccc(Br)cc(C(=O)/C=C/c2ccc(Cl)cc2)c1=O the results were HEK293 tox -13%, CCT modulator -4, MmCpn inh -1%, GLP1R inv ag 2.8µM*, GLP1R ag 0% and uPA surface inh -7%.
Screening Cc1ccc2c(c1)COc1c3ccc(C(=O)NCCO)cc3nn1-2 returned HEK293 tox 3%, CCT modulator 0, MmCpn inh -3%, GLP1R inv ag 14%, GLP1R ag 10% and uPA surface inh inconclusive.
Screening COc1cc(NC(=O)Cn2ncc3c([nH]c4ccc(C)cc43)c2=O)cc(OC)c1OC returned HEK293 tox -1% and GLP1R inv ag 16%.
For COc1ccc(N2C(=O)C(CN3CCCCC3)C2c2ccccc2)cc1 (stereo not drawn) the results were HEK293 tox -5%, CCT modulator -2, MmCpn inh 2%, GLP1R inv ag inconclusive, GLP1R ag 14% and uPA surface inh -7%.
